Assay results as given in PubChem BioAssay (NCI).
This is part of a sample that, as a whole, favours compounds with a hit. Of some 79,000 tested, about 15% had one in any assay. Unmarked numbers belong to inactive results. The source made the active and inactive calls. No stated cut-off is given here; in the data, active means growth inhibition above about 70%; inactive means the rest.

Columns and labels:
[1] = NCI Yeast Anticancer Drug Screen. Data for the rad50 strain (AID 155);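 further: 0% = growth of vehicle-only cultures of the same strain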; settings: S. cerevisiae rad50 strain growth inhibition, active compounds read high; at 50.0 µM unless noted
How it was run: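 Genetically altered yeast (DNA repair pathway); compound treatment; growth inhibition vs vehicle ctrl.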

[2] = NCI Yeast Anticancer Drug Screen. Data for the mec2-1 strain (AID 157); settings: S. cerevisiae mec2-1 strain, active compounds read high; at 50.0 µM unless noted
How it was run: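 Vehicle-treated cultures served as reference for growth inhibition of compound-exposed mec2-1 yeast.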

[3] = NCI Yeast Anticancer Drug Screen. Data for the sgs1 mgt1 strain (AID 161);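 further: 0% = growth of cultures given vehicle only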; settings: S. cerevisiae sgs1 mgt1 strain, active compounds read high; at 50.0 µM unless noted
How it was run: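 Inhibition of yeast growth, normalised to vehicle-treated controls, is reported for a strain bearing genetic alterations in DNA damage repair.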

[4] = NCI Yeast Anticancer Drug Screen. Data for the cln2 rad14 strain (AID 165);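 further: 0% = growth equal to vehicle treated cultures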; settings: S. cerevisiae cln2 rad14 strain, active compounds read high; at 50.0 µM unless noted
How it was run: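 Each compound was tested on cln2 rad14 yeast. Inhibition of growth was calculated against vehicle-exposed controls.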

[5] = NCI Yeast Anticancer Drug Screen. Data for the bub3 strain (AID 167); settings: S. cerevisiae bub3 mutant strain, active compounds read high; at 50.0 µM unless noted
How it was run: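 Yeast carrying a defined mutation is treated with each compound, and growth is compared with that of vehicle-exposed cells to give inhibition.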

[6] = NCI Yeast Anticancer Drug Screen. Data for the mlh1 rad18 strain (AID 175); settings: S. cerevisiae mlh1 rad18 strain growth inhibition, active compounds read high; at 50.0 µM unless noted
How it was run: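 Vehicle-treated cultures served as the reference for growth inhibition in a yeast strain carrying DNA damage repair alterations exposed to each compound.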

SMILES	growth inhibition [1]	growth inhibition [2]	growth inhibition [3]	growth inhibition [4]	growth inhibition [5]	growth inhibition [6]
CC1=CC(=O)[C@@H](O)[C@@]2(C)C1C[C@H]1OC(=O)[C@H](C/C=C(/C)C(C)C)[C@H]3C(C)C(O)C4(O)OC[C@@]31C42 (some centres undefined)	76.8% (active)	77.9% (active)	72% (active)	81.7% (active)	80% (active)	76.5% (active)
CC(=O)NCCc1ccccc1	-18.2%	20.9%	3.2%	-19.3%	10%	-0.1%
Cc1c(Cl)cccc1NC(=O)C(C)NCC(C)C (centres undefined)	-4.4%	-0.2%	-6.05%	-11.7%	14.8%	-19.6%
NC1=CN(CCCO)C2=N/C(=C\c3ccccc3)C(=O)N12	14.2%	-3.65%	26.4%	8.9%	-3.3%	12.7%
CN=c1ss/c(=N\C(=S)N(C)C)n1C1CCCCC1	-9.6%	-0.55%	14%	13.1%	0%	21.2%
O=S(=O)(c1ccc(Cl)cc1)S(=O)(=O)c1ccc(Cl)cc1	18.8%	8.5%	8.6%	-18.4%	4.5%	10.4%
Nc1nnc2nc(CC(=O)c3ccc(Cl)c(Cl)c3)/c(=C/C(=O)c3ccc(Cl)c(Cl)c3)n12	11.5%	12.3%	-12.3%	17.2%	1.7%	-10.2%
C[N+]1(Cc2ccco2)CCCCC1	-12.6%	9.65%	0.15%	-14.4%	9%	-6.85%
Cn1cc(C(=O)c2ccccc2)cc(C(=O)c2ccccc2)c1=O	-3.05%	-12.1%	-6.05%	1.5%	-15.2%	-36.5%
COc1ccc(-n2cnc3c2NC(C)(C)N=C3C(N)=O)c(OC)c1	-17.8%	-30.1%	-36.1%	24.9%	-10.2%	-23.2%
OC(CN1CCCC2CCCCC21)c1cc2c(c3ccccc13)CCCC2 (centres undefined)	98.2% (active)	96.7% (active)	99.5% (active)	93.7% (active)	98.5% (active)	99.5% (active)
NC(N)=N/N=C(/c1ccccc1)c1ccc(O)cc1O	20.2%	-15.7%	-8.5%	9.7%	-48.6%	14.5%
Clc1ccccc1Br	2.85%	-11.2%	4.65%	0.55%	2.25%	-8.3%
O=C(ON=C1C=CC(=NOC(=O)c2ccccc2)C=C1)c1ccccc1	10.2%	-20.6%	9.35%	17.3%	1.15%	7.6%
Cc1ccc(S(=O)(=O)NN=C2C3C=CC2CC3)cc1	11.8%	-2.3%	2.55%	6.25%	2.7%	4.75%
CCOC(=O)c1c[nH]c2c(Cl)c(Cl)ccc2c1=O	-4.65%	-19.1%	-1.1%	12.9%	9.25%	-6.95%
CC(=O)CC(=O)c1ccc(C(=O)CC(C)=O)cc1.[Fe]	-8.1%	-2.35%	-8.3%	11.7%	14.4%	2.15%
CC(C)(Br)C(Br)CCC(C)(Br)C(Br)CO (centres undefined)	10.9%	-0.7%	-3.8%	-12.1%	0.55%	-1.3%
CCOC(CN)(OCC)c1ccncc1	10.9%	14.2%	8.65%	-27.1%	11.2%	-0.05%
